The source made the active and inactive calls. Rule for the calls: active = hit-call score of the fitted dose curve at least 0.9, where 1 is the maximum; inactive = score below 0.9.
What follows are compounds tested on TTR (gene 7276) (assay: CCTE_GLTED_hTTR_0.125uM: CCTE's human Transthyretin (hTTR) Inhibition Assay, with 0.125uM TTR, Great Lakes Toxicology and Ecology Division (GLTED) Lab (AID 2284431);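 note: hits lower the fluorescence signal relative to DMSO baseline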).
Method in brief: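 TTR 0.125uM + test chemical, 2 h; ANSA probe displacement; ex 380/em 475 fluorescence; signal loss vs DMSO control.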
In the case of `CCCCCCCCCCCCOCCOS(=O)(=O)O`, the AC50 is reported as 6.09 µM (active). With `O=S(=O)(O)c1cc(S(=O)(=O)O)c2c(N=Nc3ccccc3)c(O)ccc2c1` the AC50 was 12 µM (active). In the case of `CCCCCCCCCOS(=O)(=O)O`, the AC50 is reported as 8.43 µM (active). For `CCCCCCCCOC(=O)c1ccc(O)cc1`, the AC50 was 2.77 µM (active). With `O=c1cc(-c2ccc(O)cc2)oc2cc(O)cc(O)c12` the AC50 was 0.035 µM (active). `CCCCCCCCOS(=O)(=O)O` was tested, and the AC50 was 10.6 µM (active). For `CCCCCCOc1ccc(O)cc1`, the AC50 was 3.47 µM (active). With `C#C[C@]1(O)CC[C@H]2[C@@H]3CCc4cc(O)ccc4[C@H]3CC[C@@]21C` the AC50 was 2.73 µM (active).

Reference: PubChem BioAssay (EPA / NIEHS)
